According to the supplement of paper PMC8285479:
Structures can show the parent of a compound that is named as a salt. ± gives the standard deviation of the averaged measurements. Over roughly 1,900 compounds, “normalised cell viability (NPI; 0 = phenylarsine oxide control, 1 = DMSO control)” has its median near 1; the lowest 2% begin near 0.039. Only a selection was taken, and the lowest values are over-represented in it overall.

Test system: NCI-H1944
Assay: normalised cell viability (NPI; 0 = phenylarsine oxide control, 1 = DMSO control) (fraction of DMSO control); NCI-H1944 is a non-small cell lung cancer line; higher = more viable cells (less compound toxicity)
Conditions: 6 days
[1] = glucocorticoid arm: hydrocortisone 2.75 uM co-treatment, compound 1 µM
[2] = glucocorticoid arm: hydrocortisone 2.75 uM co-treatment, compound 5 µM
[3] = glucocorticoid arm: hydrocortisone 2.75 uM pre-treated 2 days and continued, compound 1 µM
[4] = glucocorticoid arm: hydrocortisone 2.75 uM pre-treated 2 days and continued, compound 5 µM
[5] = glucocorticoid arm: vehicle, compound 1 µM
[6] = glucocorticoid arm: vehicle, compound 5 µM
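Further: CTB read-out in 384-well plates, triplicate wells, NPI normalised per plate against 1 µM phenylarsine oxide (0) and 0.1% DMSO (1) controls.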

CC(=O)O[C@@]12CO[C@@H]1C[C@H](O)[C@@]1(C)C(=O)[C@H](O)C3=C(C)[C@@H](OC(=O)[C@H](O)[C@@H](NC(=O)OC(C)(C)C)c4ccccc4)C[C@@](O)([C@@H](OC(=O)c4ccccc4)[C@H]21)C3(C)C [Docetaxel]
normalised cell viability [1]: 0.159 ± 0.0035 | normalised cell viability [2]: 0.163 ± 0.0095 | normalised cell viability [3]: 0.462 ± 0.023 | normalised cell viability [4]: 0.518 ± 0.015 | normalised cell viability [5]: 0.049 ± 0.0034 | normalised cell viability [6]: 0.0428 ± 0.0097

CO[C@H]1C(=O)[C@]2(C)[C@@H](OC)C[C@H]3OC[C@@]3(OC(C)=O)[C@H]2[C@H](OC(=O)c2ccccc2)[C@]2(O)C[C@H](OC(=O)[C@H](O)[C@@H](NC(=O)OC(C)(C)C)c3ccccc3)C(C)=C1C2(C)C [Cabazitaxel]
normalised cell viability [1]: 0.191 ± 0.012 | normalised cell viability [2]: 1.05 ± 0.021 | normalised cell viability [3]: 0.468 ± 0.0065 | normalised cell viability [4]: 1.05 ± 0.015 | normalised cell viability [5]: 0.0505 ± 0.01 | normalised cell viability [6]: 1.007 ± 0.0058

CC(=O)O[C@H]1C(=O)[C@@]2(C)[C@H]([C@H](OC(=O)c3ccccc3)[C@]3(O)C[C@H](OC(=O)[C@H](O)[C@@H](NC(=O)c4ccccc4)c4ccccc4)C(C)=C1C3(C)C)[C@]1(OC(C)=O)CO[C@@H]1C[C@@H]2O [Paclitaxel; Taxol]
normalised cell viability [1]: 0.131 ± 0.0057 | normalised cell viability [2]: 1.03 ± 0.01 | normalised cell viability [3]: 0.466 ± 0.032 | normalised cell viability [4]: 1.02 ± 0.011 | normalised cell viability [5]: 0.0302 ± 0.0049 | normalised cell viability [6]: 1.01 ± 0.01

CC(=O)O[C@H]1C(=O)[C@@]2(C)[C@H]([C@H](OC(=O)c3ccccc3)[C@]3(O)C[C@H](OC(=O)[C@H](O)[C@@H](NC(=O)c4ccccc4)c4ccccc4)C(C)=C1C3(C)C)[C@]1(OC(C)=O)CO[C@@H]1C[C@@H]2O [Taxol]
normalised cell viability [1]: 0.122 ± 0.012 | normalised cell viability [2]: 0.117 ± 0.015 | normalised cell viability [3]: 0.8513 ± 0.0064 | normalised cell viability [4]: 0.802 ± 0.051 | normalised cell viability [5]: 0.0515 ± 0.0084 | normalised cell viability [6]: 0.0382 ± 0.0051

COC(=O)C1=C(C)NC(C)=C([N+](=O)[O-])C1c1ccccc1C(F)(F)F (racemic)
normalised cell viability [1]: 0.99 ± 0.0072 | normalised cell viability [2]: 0.942 ± 0.02 | normalised cell viability [3]: 0.9753 ± 0.0031 | normalised cell viability [4]: 0.9355 ± 0.00071 | normalised cell viability [5]: 0.962 ± 0.01 | normalised cell viability [6]: 0.947 ± 0.011

CCC1=C[C@@H]2CN(C1)Cc1c([nH]c3ccccc13)[C@@](C(=O)OC)(c1cc3c(cc1OC)N(C)[C@H]1[C@@](O)(C(=O)OC)[C@H](OC(C)=O)[C@]4(CC)C=CCN5CC[C@]31[C@@H]54)C2 [Vinorelbine tartrate]
normalised cell viability [1]: 0.327 ± 0.0017 | normalised cell viability [2]: 0.35 ± 0.02 | normalised cell viability [3]: 0.629 ± 0.017 | normalised cell viability [4]: 0.683 ± 0.036 | normalised cell viability [5]: 0.0577 ± 0.0028 | normalised cell viability [6]: 0.0356 ± 0.0026

CC[C@]1(O)C[C@@H]2CN(CCc3c([nH]c4ccccc34)[C@@](C(=O)OC)(c3cc4c(cc3OC)N(C)[C@H]3[C@@](O)(C(=O)OC)[C@H](OC(C)=O)[C@]5(CC)C=CCN6CC[C@]43[C@@H]65)C2)C1 [Vinblastine sulfate salt]
normalised cell viability [1]: 0.361 ± 0.02 | normalised cell viability [2]: 0.337 ± 0.021 | normalised cell viability [3]: 0.795 ± 0.17 | normalised cell viability [4]: 0.94 ± 0.023 | normalised cell viability [5]: 0.0757 ± 0.0017 | normalised cell viability [6]: 0.0495 ± 0.005

CC[C@]1(O)C[C@@H]2CN(CCc3c([nH]c4ccccc34)[C@@](C(=O)OC)(c3cc4c(cc3OC)N(C)[C@H]3[C@@](O)(C(=O)OC)[C@H](OC(C)=O)[C@]5(CC)C=CCN6CC[C@]43[C@@H]65)C2)C1 [Vinblastine sulfate salt; Vinblastine sulfate]
normalised cell viability [1]: 0.354 ± 0.019 | normalised cell viability [2]: 1.023 ± 0.0058 | normalised cell viability [3]: 0.621 ± 0.029 | normalised cell viability [4]: 1.03 ± 0.027 | normalised cell viability [5]: 0.0439 ± 0.00099 | normalised cell viability [6]: 1.017 ± 0.0058

C=CCN1CCc2c(cc(O)c(O)c2Br)[C@@H](c2ccccc2)C1 [R(+)-6-Bromo-APB hydrobromide]
normalised cell viability [1]: 0.986 ± 0.017 | normalised cell viability [2]: 1.01 | normalised cell viability [3]: 0.989 ± 0.0095 | normalised cell viability [4]: 1 ± 0.011 | normalised cell viability [5]: 0.976 ± 0.011 | normalised cell viability [6]: 0.9827 ± 0.0035

COc1c/c(=C2\C=c3ccccc3=N2)[nH]/c1=C\c1[nH]c(C)cc1C [Obatoclax mesylate (GX15-070)]
normalised cell viability [1]: 0.972 ± 0.014 | normalised cell viability [2]: 0.42 ± 0.019 | normalised cell viability [3]: 1 ± 0.0087 | normalised cell viability [4]: 1.03 ± 0.015 | normalised cell viability [5]: 0.564 ± 0.07 | normalised cell viability [6]: 0.0292 ± 0.0041

Cc1cc(C)c(/C=C2\C(=O)Nc3ccccc32)[nH]1 [Semaxanib (SU5416)]
normalised cell viability [1]: 1.09 ± 0.011 | normalised cell viability [2]: 1.15 ± 0.046 | normalised cell viability [3]: 1.09 ± 0.011 | normalised cell viability [4]: 1.11 ± 0.017 | normalised cell viability [5]: 1.023 ± 0.0058 | normalised cell viability [6]: 1.027 ± 0.0058

Cc1cc(C)c(/C=C2\C(=O)Nc3ccccc32)[nH]1
normalised cell viability [1]: 1.06 ± 0.01 | normalised cell viability [2]: 1.09 ± 0.015 | normalised cell viability [3]: 1.07 ± 0.044 | normalised cell viability [4]: 1.12 ± 0.017 | normalised cell viability [5]: 1.03 | normalised cell viability [6]: 1.03 ± 0.011

O=C(O)CCC(NC(=O)c1ccccc1C(=O)O)C(=O)O [Phthalamoyl-L-glutamic acid trisodium]
normalised cell viability [1]: 0.9933 ± 0.0031 | normalised cell viability [2]: 1.06 ± 0.021 | normalised cell viability [3]: 0.869 ± 0.23 | normalised cell viability [4]: 1.03 ± 0.025 | normalised cell viability [5]: 0.997 ± 0.0052 | normalised cell viability [6]: 1.006 ± 0.0063
